Source: publication PMC7819943, “Rice protein-binding microarrays: a tool to detect cis-acting elements near promoter regions in rice”
Over roughly 68,000 sequences, “fluorescence intensity (a.u.)” has its median near 9,100; the highest 2% begin near 16,000. The entries come from a sample that favours the highest values as a whole.

Target: OsWRKY34 (Oryza sativa, UniProt Q0JBA9 1-250)
Assay: protein-binding microarray (RPBM); PBS, 2% BSA, 51.3 ng/ul salmon testes DNA, 50 uM zinc acetate, 200 nM TF, 25 C, 1 h; high values mean tight binding
Conditions: protein: recombinant; tags: N-terminal polyhistidine and DsRed monomer fusion (pET32a); label: CyDye5-dUTP incorporated in the synthesized complementary strand; 3' TTTTT single-stranded linker to array surface; dsDNA, one strand shown
Outline: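 An Axon 4000B scanner gave the binding signal as per-feature fluorescence intensity in arbitrary units. This followed washing of a custom Agilent array that had been incubated for 1 h at 25 °C with 200 nM protein in PBS, 2% BSA, salmon testes DNA and 50 µM zinc acetate. The proteins were transcription factors fused at the N-terminus to polyhistidine and DsRed, expressed in E. coli BL21-CodonPlus and purified on Ni–NTA.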

Sequence of OsWRKY34 (Q0JBA9 entry or part of it): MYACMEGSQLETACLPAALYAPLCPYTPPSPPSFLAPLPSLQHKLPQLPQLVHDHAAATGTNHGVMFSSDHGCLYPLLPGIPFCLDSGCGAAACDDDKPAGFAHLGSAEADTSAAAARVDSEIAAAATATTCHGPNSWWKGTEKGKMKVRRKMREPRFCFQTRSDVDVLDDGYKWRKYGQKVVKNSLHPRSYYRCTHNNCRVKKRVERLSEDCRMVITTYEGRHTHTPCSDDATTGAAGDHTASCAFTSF

Sequence	binding signal
AGCCTATTTCATTTGATATATCATGGTGCATGATCTAATTCGGAGTCACCTAGTGCAG	11100 fluorescence intensity (a.u.)
AGCTTCAACCTCTTGTAACTTTCCTTTGAGTATATCTCTCCGGAGTCACCTAGTGCAG	10200 fluorescence intensity (a.u.)
CACGCTTCGTCGTCGGATCGGGACGCCTTGCTGCCTCTGCCGGAGTCACCTAGTGCAG	8170 fluorescence intensity (a.u.)
TTTATTAGTTTGTGTCCTGGTTTTCTTTTTCAGTTAGATTCGGAGTCACCTAGTGCAG	8430 fluorescence intensity (a.u.)
TTCAAAATGTTTGACACCATTGACTTTTTAGCATATGTTTCGGAGTCACCTAGTGCAG	10000 fluorescence intensity (a.u.)
TACTTGGTGCAGTGTTGAGCCTTGTTTTACAATAAATTTTCGGAGTCACCTAGTGCAG	8100 fluorescence intensity (a.u.)
GTGGTCCGGTGGTGGGGTGATGGGGCGTGGCGGTTCTGTCCGGAGTCACCTAGTGCAG	15400 fluorescence intensity (a.u.)
CCCGGCGTCCTCCTGCTTCCCACCGCATCGTCGCTCGCCGCGGAGTCACCTAGTGCAG	8120 fluorescence intensity (a.u.)
GGGAGGGAGAGGAGGCGGAGGAGGAGGAGGTGGAGGAGTACGGAGTCACCTAGTGCAG	8610 fluorescence intensity (a.u.)
ACGGGGACAGGGAGAGGAGCGGGGATTTTGTGGCGGGAGACGGAGTCACCTAGTGCAG	9460 fluorescence intensity (a.u.)
TCCTCTTCTGTTTTTCTGTTTTTTTTCGTTTCTCTTCCCTCGGAGTCACCTAGTGCAG	13300 fluorescence intensity (a.u.)
GAGGCTGGGCTGGGCGGGCGTATCGTTCCTGCTCCCGGAGCGGAGTCACCTAGTGCAG	25400 fluorescence intensity (a.u.)
TGTGCCGCTCCGTCGTGCTCTTCGTCGCGCCACTCATCCTCGGAGTCACCTAGTGCAG	9080 fluorescence intensity (a.u.)
GCGGAGGAGGGCGGGAGGAAGCGGGTGGCGGCGGCGGAGTCGGAGTCACCTAGTGCAG	10900 fluorescence intensity (a.u.)
ATCGTTATCTATTGCCGTATGTTATTTCGTTGTTCCGTCTCGGAGTCACCTAGTGCAG	8920 fluorescence intensity (a.u.)
GTAGCCGCTTCCTGCCTTCCTTCCCCTTGCTCTTGCATTTCGGAGTCACCTAGTGCAG	8340 fluorescence intensity (a.u.)
AGCAGATGGAGTATATCTTTAGCTAATTAAGCTATAGCTACGGAGTCACCTAGTGCAG	23000 fluorescence intensity (a.u.)
TCAGTCATCGTAAATTATTGTGATTTTTTAGGGAGGGGTGCGGAGTCACCTAGTGCAG	9130 fluorescence intensity (a.u.)
TCCTGTTTAAAGTTTTTTTTTGTGATTTTTAGATAAAAAACGGAGTCACCTAGTGCAG	9030 fluorescence intensity (a.u.)
AACAGTGGTATCGTTGTGTAGGGGTGGGCTGGCAAAAAGACGGAGTCACCTAGTGCAG	20000 fluorescence intensity (a.u.)
TAACAGTATCATTTGATAGCACAATATAAGGTGTTTTGCTCGGAGTCACCTAGTGCAG	28800 fluorescence intensity (a.u.)
AATTCATTTGTCTTGGTACGCTGTTGGGGCGTAATAGGGGCGGAGTCACCTAGTGCAG	13200 fluorescence intensity (a.u.)

Sequence	binding signal
CTTCGTGTTCGTCGTGGTCTCTTGTTTCTTCTTCTTCTTCCGGAGTCACCTAGTGCAG	22000 fluorescence intensity (a.u.)
CACTCCGCTGCCGCCCGCCGGAAGGGGAGGGGAGGAGGGGCGGAGTCACCTAGTGCAG	11700 fluorescence intensity (a.u.)
AGGCTATCGTATGACTTTCTTCTGCTTTCATTTGTGTTCACGGAGTCACCTAGTGCAG	15300 fluorescence intensity (a.u.)
TGTGGATGAGTGTGTGTGTGTGGAGATCAGTGGGAGACCACGGAGTCACCTAGTGCAG	8170 fluorescence intensity (a.u.)
GTGGCGGCGGAGGAGGTGGGATGGGGATTTGATGATGGCCCGGAGTCACCTAGTGCAG	8320 fluorescence intensity (a.u.)
TGTTCTTGTTTGTGTTTTCTTCTTCGTCTCCGGCGACGGCCGGAGTCACCTAGTGCAG	10000 fluorescence intensity (a.u.)
AACAAAAGCACCCCTGTCCGATCCTATATTTGTTGCAGTTCGGAGTCACCTAGTGCAG	9240 fluorescence intensity (a.u.)
TGTGCTAAAAAAGTCAACGGTGTCAAATATTTCGAAACGGCGGAGTCACCTAGTGCAG	14700 fluorescence intensity (a.u.)
TTGGGAGGGAGAGTGGTAAAGGGTGCTGGGGCTTTGGCTGCGGAGTCACCTAGTGCAG	8840 fluorescence intensity (a.u.)
TAATACACTAGCCCCAATGTTTGTTTGCCTAATCTACTCTCGGAGTCACCTAGTGCAG	9080 fluorescence intensity (a.u.)
TCGAACTATGTTTCTGGAGTTGTTTGTGTTAAAGTCCCAACGGAGTCACCTAGTGCAG	8860 fluorescence intensity (a.u.)
CTTATCCACCATCAATGTTCCTGACTTCAATTTTTCGTTGCGGAGTCACCTAGTGCAG	10500 fluorescence intensity (a.u.)
GCCTTTTTAACTTGTGCGACCGGTGTTCCGGGATTTTGGGCGGAGTCACCTAGTGCAG	10900 fluorescence intensity (a.u.)
TTCGTTTTGACTTTTTTCTTAGTAAAACTTTTATGTTTGACGGAGTCACCTAGTGCAG	11600 fluorescence intensity (a.u.)
ATGCGTGCGCTCAGCCCATTCTGCTTGTATTTTCAGTACACGGAGTCACCTAGTGCAG	11300 fluorescence intensity (a.u.)
ATGTTGCCCTTTGTTCTGCTGTTTCCTGGTTATATGGGATCGGAGTCACCTAGTGCAG	17500 fluorescence intensity (a.u.)
CCCGGCGGCCCGATCACCACCTGCCCGAACACCATCCTCCCGGAGTCACCTAGTGCAG	8530 fluorescence intensity (a.u.)
CACAACTTTTCGTTTTTTATATTTGCACAAATTTTTTAATCGGAGTCACCTAGTGCAG	8650 fluorescence intensity (a.u.)
TGGTGTTGTCGGTGTGTGGGTGGTGATATACTTTTTTTTTCGGAGTCACCTAGTGCAG	11600 fluorescence intensity (a.u.)
GAAGAGGAGAGAGGAAGAGAGGTGGAAAGGGGAGGGGAAGCGGAGTCACCTAGTGCAG	9460 fluorescence intensity (a.u.)
CATCCTTCTCCGCGGCCATTTCTTGGAGCAAATCTCATTTCGGAGTCACCTAGTGCAG	8420 fluorescence intensity (a.u.)
